Shown are actives, neighbours in structure and some others; about 0.69% of the full set was active somewhere.
PERK inh: blocks human PERK kinase; CHO PERK-DD fusion, SEAP luminescence translation reporter; inhibition, % at 5.6 µM; hit rate 0.17% among 220,000;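 active means inhibition above the mean inhibition of all tested compounds plus 3 SD, set separately per screening campaign, cut at about 2.9% in these data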;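 further: PERK kinase domain activated by AP20187 dimerizer at 100 nM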
Target sequence (Q9NZJ5 whole entry, looked up, the tested form may be a part): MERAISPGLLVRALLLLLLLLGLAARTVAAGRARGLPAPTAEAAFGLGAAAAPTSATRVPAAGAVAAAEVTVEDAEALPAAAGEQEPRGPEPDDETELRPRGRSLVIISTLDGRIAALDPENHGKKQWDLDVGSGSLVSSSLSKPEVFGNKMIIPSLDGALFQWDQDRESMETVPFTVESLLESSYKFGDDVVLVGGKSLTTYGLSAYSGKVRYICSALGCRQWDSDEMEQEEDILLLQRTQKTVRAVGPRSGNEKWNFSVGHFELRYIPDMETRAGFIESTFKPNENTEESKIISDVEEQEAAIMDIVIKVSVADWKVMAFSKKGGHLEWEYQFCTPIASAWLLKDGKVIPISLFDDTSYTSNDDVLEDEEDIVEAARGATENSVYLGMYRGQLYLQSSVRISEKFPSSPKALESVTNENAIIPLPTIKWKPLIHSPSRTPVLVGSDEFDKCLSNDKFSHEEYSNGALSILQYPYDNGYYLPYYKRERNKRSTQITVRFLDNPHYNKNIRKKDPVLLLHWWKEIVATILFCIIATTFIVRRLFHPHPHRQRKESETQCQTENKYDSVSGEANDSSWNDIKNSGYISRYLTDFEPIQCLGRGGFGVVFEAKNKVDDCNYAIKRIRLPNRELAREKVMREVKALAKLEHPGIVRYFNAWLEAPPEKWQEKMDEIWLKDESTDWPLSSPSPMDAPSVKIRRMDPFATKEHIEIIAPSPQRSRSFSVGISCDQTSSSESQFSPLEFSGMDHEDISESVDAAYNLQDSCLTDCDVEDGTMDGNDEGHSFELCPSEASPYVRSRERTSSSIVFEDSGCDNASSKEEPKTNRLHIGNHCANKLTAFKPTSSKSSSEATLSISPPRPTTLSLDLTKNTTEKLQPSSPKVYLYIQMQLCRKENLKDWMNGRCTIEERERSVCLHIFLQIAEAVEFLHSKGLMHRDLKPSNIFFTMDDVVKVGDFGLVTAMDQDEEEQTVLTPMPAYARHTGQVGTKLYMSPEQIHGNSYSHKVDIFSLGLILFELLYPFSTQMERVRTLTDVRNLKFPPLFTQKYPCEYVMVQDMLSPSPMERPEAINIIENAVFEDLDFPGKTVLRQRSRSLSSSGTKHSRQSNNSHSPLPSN
p97 ATPase inh: human p97 ATPase inhibition; P55072; inhibition, % at 8 µM; hit rate 0.42% among 220,000; recombinant p97 ATPase, Kinase-Glo ATP luminescence, 3 h; in the data active means inhibition above about 15%
UBC9 SUMO inh: inhibitors of human SUMOylation (UBC9); P63279; HTRF SUMOylation assay, SAE1/SAE2 + UBC9, in vitro; inhibition, % at 35 µM; hit rate 0.36% among 290,000; AID 2006; in the data active means inhibition above about 50%, passing the limit was not always enough
DTT redox prof: compounds producing H2O2 with reducing agent – biochemical, NIH compound library profiling, artefact control for MLSCN library redox annotation, primary screen | activation, % at 10 µM | DTT-dependent redox cycling H2O2, phenol red/HRP absorbance; 100% = 100 µM peroxide control, 0% = buffer | hit rate 0.03% among 200,000;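 active means activation of at least 50% relative to the plate's high and low controls in the primary single-dose screen; inactive means activation below 50%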;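 further: compound incubated with DTT at 0.8 mM final as the reducing agent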
p97 confirm: confirmation of human p97 ATPase inhibitors; shares compounds with p97 ATPase inh; recombinant p97 ATPase, Kinase-Glo ATP luminescence; inhibition, % at 8 µM; hit rate 44% among 760;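 active means percent inhibition of p97 ATPase above a set limit, the primary screen's mean plus 3 SD, cut at about 15% in these data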
Each line names hits and unclear results; the compound was inactive in the other large screens (follow-up assays come after a bar, where shown).

CCn1nc([N+](=O)[O-])c(C(C#N)c2nc3cc(C(F)(F)F)ccc3s2)c(Cl)c1=O (stereo not given)	p97 ATPase inh 35 | p97 confirm 42
COc1cc(/C=C2/C(=O)N(c3ccc(C)c(C)c3)N=C2C)cc([N+](=O)[O-])c1O	none (no result: PERK inh, p97 ATPase inh, DTT redox prof)
COc1ccc(C(=O)OC(C)C(=O)NC(C)CCc2ccccc2)c(OC)c1 (stereo not given)	none (no result: PERK inh, p97 ATPase inh, DTT redox prof)
COC(=O)c1ccccc1NC(=O)CSc1nncn1-c1ccccn1	none (no result: PERK inh, p97 ATPase inh, DTT redox prof)
COC(=O)CN1C(=O)[C@H]2[C@@H](c3ccc(C)o3)N3C(=O)CN(CC4CC4)C(=O)[C@@]3(Cc3ccccc3)[C@H]2C1=O	none (no result: PERK inh, p97 ATPase inh, DTT redox prof)
S=c1[nH]nc(-c2ccc(Cl)cc2)n1/N=C/C=C/c1ccco1	p97 ATPase inh 16 (no result: UBC9 SUMO inh, DTT redox prof) | p97 confirm inactive
CCCCN1CCCC1CNC(=O)c1cc(C#N)c2ccccc2c1OC (stereo not given)	none (no result: DTT redox prof)
Cc1ccc(S(=O)(=O)CCC(=O)OCC(=O)c2c(C)[nH]c3ccccc23)cc1	p97 ATPase inh 20 | p97 confirm inactive
S=c1[nH]nc(-c2ccccc2)n1/N=C/C=C/c1ccco1	none
COc1ccccc1C(=O)N/C(=C\c1ccc(Br)cc1)C(=O)NCCC(=O)O	p97 ATPase inh 16 | p97 confirm inactive

Screens as filed in PubChem.
